Laboratory results taken from PubChem BioAssay (Tox21).
Records with an inconclusive call do not appear. Activity calls are given as the source filed them. Unless noted, calls follow the shape of the dose curve; as a rule, active = well fitted curve in the direction sought with a large enough effect in the repeat runs; inconclusive = weak or mixed curves; inactive = no such curve, though single readings can be large; an effect the other way counts as inactive or inconclusive.

Columns and labels:
[1] = A CellTox Green Cytotoxicity Assay to monitor cytotoxicity in HepG2 cells - 8 hour (AID 1224890); also: nearly all actives have a fitted effect of over 45% in size
Summary of the method: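 Real-time, homogeneous cytotoxicity readout: dead-cell DNA staining by CellTox Green in HepG2 monolayers, fluorescence measured at timed intervals up to 40 h of continuous compound exposure.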

[2] = qHTS assay to identify small molecule antagonists of the estrogen receptor alpha (ER-alpha) signaling pathway using the BG1 cell line in the presence of 0.1 nM 17-beta-estradiol - cell viability counter screen (AID 1259241); also: nearly all actives have a fitted effect of over 40% in size
Summary of the method: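 Cytotoxicity counter-screen: live-cell protease activity measured by fluorescence (30 min reagent step) in the same wells. Cells were VM7Luc4E2 with endogenous ER-alpha and ERE-driven luciferase, treated 22 hr at 37C alongside 0.1 nM 17beta-estradiol final.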

[3] = qHTS assay to identify small molecule antagonists of the androgen receptor (AR) signaling pathway using the MDA cell line in the presence of 0.5 nM R1881 - cell viability counter screen (AID 1259242); also: nearly all actives have a fitted effect of over 45% in size
Summary of the method: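 Cytotoxicity toward MDA-kb2 cells is measured by CellTiter-Fluor live-cell protease fluorescence after 16 hr compound exposure at 37C in the presence of 0.5 nM R1881 stimulator.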

[4] = target: Estrogen receptor (Homo sapiens) (UniProt P03372); experiment: qHTS assay to identify small molecule antagonists of the estrogen receptor alpha (ER-alpha) signaling pathway using the BG1 cell line in the presence of 0.1 nM 17-beta-estradiol (AID 1259244); also: nearly all actives have a fitted effect of over 50% in size
Chain of Estrogen receptor (Homo sapiens) (P03372 whole entry, looked up): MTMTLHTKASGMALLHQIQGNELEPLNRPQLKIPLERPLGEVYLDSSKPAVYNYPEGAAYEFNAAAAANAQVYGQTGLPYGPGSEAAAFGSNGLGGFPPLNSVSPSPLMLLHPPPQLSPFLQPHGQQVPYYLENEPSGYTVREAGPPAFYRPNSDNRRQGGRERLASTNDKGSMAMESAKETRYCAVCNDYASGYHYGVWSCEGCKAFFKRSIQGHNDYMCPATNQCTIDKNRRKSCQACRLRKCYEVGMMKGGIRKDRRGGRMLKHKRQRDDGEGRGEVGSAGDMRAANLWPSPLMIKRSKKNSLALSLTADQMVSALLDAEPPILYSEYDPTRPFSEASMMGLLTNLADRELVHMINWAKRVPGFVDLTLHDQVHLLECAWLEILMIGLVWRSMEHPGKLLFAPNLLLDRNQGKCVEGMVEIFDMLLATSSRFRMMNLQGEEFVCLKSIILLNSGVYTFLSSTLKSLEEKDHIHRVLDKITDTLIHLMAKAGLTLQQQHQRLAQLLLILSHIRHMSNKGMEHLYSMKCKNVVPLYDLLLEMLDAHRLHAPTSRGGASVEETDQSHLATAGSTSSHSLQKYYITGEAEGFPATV
Summary of the method: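 After 5 days in hormone-depleted medium (charcoal-stripped serum, no phenol red), VM7Luc4E2 cells were seeded, incubated 24 h, then co-treated with compound and 0.1 nM (final) estradiol for 22 h before luminescence detection.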

[5] = qHTS assay to identify small molecule phospholipidosis (PLD) inducers (AID 1259344; active = well fitted curve in the direction sought with a large enough effect; an effect the other way counts as inactive or inconclusive)
Summary of the method: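 Quantitative HTS in HepG2: compound plus LipidTOX Red dye for 24 h, paraformaldehyde fixation with Hoechst 33342, widefield high-content imaging; amiodarone as positive and DMSO as negative control.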

[6] = qHTS assay to identify small molecule HDAC inhibitors (AID 1259364); also: top concentration of the series differs between compounds; nearly all actives have a fitted effect of over 45% in size
Summary of the method: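 Homogeneous cell-based luminescent assay of endogenous class I/II HDAC activity; HCT-116 cells, 2 h compound exposure, 30 min HDAC-Glo development at RT.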

[7] = qHTS assay to identify small molecule HDAC inhibitors - cell viability counter screen (AID 1259365); also: series mostly up to about 92 µM; nearly all actives have a fitted effect of over 50% in size
Summary of the method: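 CellTiter-Glo luminescence (30 min, room temperature) reported viability after a 2 h compound exposure at 37 C. Cells: wild-type HCT-116, 1,500 per well, seeded the night before.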

[8] = qHTS assay to identify small molecule agonists of the sonic hedgehog signaling (Shh) pathway - cell viability counter screen (AID 1259366); also: nearly all actives have a fitted effect of over 50% in size
Summary of the method: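 Cytotoxicity counter screen: CellTiter-Fluor reagent added after 23 h compound exposure, then 1 h at 37C and fluorescence read. Cells were 3T3 Gli1-Luc, seeded 2,000 per well and dosed 4 h post-plating.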

[9] = qHTS assay to identify small molecule antagonists of the sonic hedgehog signaling (Shh) pathway - cell viability counter screen (AID 1259367); also: nearly all actives have a fitted effect of over 55% in size
Summary of the method: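 Seed 3T3 Gli1-Luc cells at 2,000 per well; incubate 4 hr; add compound in DMSO, then conditioned medium; incubate at 37C with 5% CO2; add CellTiter-Fluor after 23 hr; read fluorescence 1 hr later.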

[10] = qHTS assay to identify small molecule agonists of the sonic hedgehog signaling (Shh) pathway (AID 1259368; calls by dose curve;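 also: NIH/3T3-derived 3T3Gli1-Luc cells carrying a stable Gli1-driven firefly luciferase reporter; series mostly up to about 92 µM; nearly all actives have a fitted effect of over 15% in size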)
Summary of the method: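 Steps: seed 3T3 Gli1-Luc cells, incubate 4 hr at 37 C, pin-transfer compounds in DMSO alongside a positive control, incubate 24 hr, add luciferase detection reagent, wait 30 min at room temperature, read luminescence.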

[11] = qHTS assay to identify small molecule antagonists of the sonic hedgehog signaling (Shh) pathway (AID 1259369; calls by dose curve; also: nearly all actives have a fitted effect of over 45% in size)
Summary of the method: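 Inhibition of Shh signalling is measured as reduced Gli1-response-element firefly luciferase output in an NIH/3T3-derived stable reporter clone stimulated with conditioned medium for 24hr.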

[12] = target: Estrogen receptor beta (Homo sapiens) (UniProt Q92731); experiment: qHTS assay to identify small molecule agonists of the estrogen receptor beta (ER-beta) signaling pathway (AID 1259377; active = well fitted activation curve with a large enough effect in the signal ratio in the repeat runs, not every such curve was filed as active; the % refers to the signal ratio)
Chain of Estrogen receptor beta (Homo sapiens) (Q92731 whole entry, looked up): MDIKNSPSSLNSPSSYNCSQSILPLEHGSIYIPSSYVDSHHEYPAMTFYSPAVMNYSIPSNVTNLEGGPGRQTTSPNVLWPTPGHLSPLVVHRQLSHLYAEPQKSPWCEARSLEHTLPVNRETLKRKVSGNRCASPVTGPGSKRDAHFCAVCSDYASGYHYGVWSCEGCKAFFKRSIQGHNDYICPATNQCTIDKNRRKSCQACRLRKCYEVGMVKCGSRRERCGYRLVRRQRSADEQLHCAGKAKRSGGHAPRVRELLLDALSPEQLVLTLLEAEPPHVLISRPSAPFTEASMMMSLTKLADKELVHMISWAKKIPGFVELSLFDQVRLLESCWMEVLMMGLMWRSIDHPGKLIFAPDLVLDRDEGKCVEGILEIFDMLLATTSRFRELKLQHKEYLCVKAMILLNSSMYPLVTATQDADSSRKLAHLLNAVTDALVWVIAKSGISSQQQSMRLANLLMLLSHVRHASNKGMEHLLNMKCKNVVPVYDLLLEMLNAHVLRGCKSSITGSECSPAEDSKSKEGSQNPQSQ
Summary of the method: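 Ratiometric beta-lactamase FRET read-out came after 2 h substrate loading at room temperature. It followed 16 h compound treatment at 37C of GripTite HEK293T cells carrying a UAS-bla reporter, plated in 2% charcoal-stripped FBS medium.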

[13] = target: Estrogen receptor beta (Homo sapiens) (UniProt Q92731); experiment: qHTS assay to identify small molecule antagonists of the estrogen receptor beta (ER-beta) signaling pathway (AID 1259378; active = well fitted inhibition curve with a large enough effect in the signal ratio in the repeat runs, not every such curve was filed as active; the % refers to the signal ratio)
Summary of the method: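 ER-beta-UAS-bla HEK293T cells in 2% charcoal-stripped FBS medium treated with compound plus 1nM final 17-beta-estradiol for 16 hr at 37C. Beta-lactamase reporter read by FRET substrate fluorescence after 2 hours at room temperature.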

[14] = qHTS assay to identify small molecule agonists of the androgen receptor (AR) signaling pathway in the presence of an antagonist - cell viability counter screen (AID 1259379);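 also: MDA-kb2 human breast cancer cells carrying an MMTV luciferase reporter; series mostly up to about 92 µM; nearly all actives have a fitted effect of over 25% in size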
Summary of the method: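 Fluorescence from CellTiter-Fluor, added after 15 hr and read 1 hr later, gave cell viability. Cells were MDA-kb2 exposed to compounds (15 concentrations) in the presence of 3.0uM nilutamide at 37C, 0% CO2.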

[15] = qHTS assay to identify small molecule agonists of the estrogen receptor beta (ER-beta) signaling pathway - cell viability counter screen (AID 1259380); also: nearly all actives have a fitted effect of over 30% in size
Summary of the method: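 Same-well viability counter screen. Cells: ER-beta-UAS-bla HEK293T, plated 6 hr before compound, in 2% charcoal-stripped FBS. Compound exposure 16 hr, 37C; viability by CellTiter-Glo luminescence after 30 min at room temperature.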

[16] = qHTS assay to identify small molecule antagonists of the estrogen receptor beta (ER-beta) signaling pathway - cell viability counter screen (AID 1259382); also: series mostly up to about 92 µM; nearly all actives have a fitted effect of over 55% in size
Summary of the method: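 Following a 6 hr plating period, HEK293T cells carrying a UAS-driven beta-lactamase reporter under ER-beta control received compounds and 1nM E2 (final). After 16 hr at 37C and 2 hr substrate loading, CellTiter-Glo luminescence indicated viability.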

[17] = target: Estrogen receptor (Homo sapiens) (UniProt P03372); experiment: qHTS assay to identify small molecule agonists of the estrogen receptor alpha (ER-alpha) signaling pathway in the presence of an antagonist (AID 1259383; calls by dose curve; also: top concentration of the series differs between compounds; nearly all actives have a fitted effect of over 15% in size)
Summary of the method: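 Cells are hormone-deprived for 5 days (charcoal-stripped FBS, no phenol red), plated for 24hr, spiked with 10.0nM ICI-182,780, then dosed at 15 concentrations. After 22hr at 37C, ONE-Glo luminescence reports ERE-luciferase activity.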

[18] = qHTS assay to identify small molecule agonists or antagonists of the thyroid stimulating hormone receptor (TSHR) signaling pathway - wild type cell line counter screen (AID 1259384; calls by dose curve)
Summary of the method: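 Wild-type Hek293 cells, 800/well, 18 h at 37C, then compound with Ro20-1724 for 30 min RT. cAMP by HTRF (cAMP-d2/anti-cAMP cryptate), 1 h RT, fluorescence read. 15 concentrations, triplicates.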

[19] = target: Androgen receptor (Homo sapiens) (UniProt P10275); experiment: qHTS assay to identify small molecule antagonists of the androgen receptor (AR) signaling pathway using the MDA cell line in the presence of 0.5 nM R1881 (AID 1259243); also: nearly all actives have a fitted effect of over 50% in size
Chain of Androgen receptor (Homo sapiens) (P10275 whole entry, looked up): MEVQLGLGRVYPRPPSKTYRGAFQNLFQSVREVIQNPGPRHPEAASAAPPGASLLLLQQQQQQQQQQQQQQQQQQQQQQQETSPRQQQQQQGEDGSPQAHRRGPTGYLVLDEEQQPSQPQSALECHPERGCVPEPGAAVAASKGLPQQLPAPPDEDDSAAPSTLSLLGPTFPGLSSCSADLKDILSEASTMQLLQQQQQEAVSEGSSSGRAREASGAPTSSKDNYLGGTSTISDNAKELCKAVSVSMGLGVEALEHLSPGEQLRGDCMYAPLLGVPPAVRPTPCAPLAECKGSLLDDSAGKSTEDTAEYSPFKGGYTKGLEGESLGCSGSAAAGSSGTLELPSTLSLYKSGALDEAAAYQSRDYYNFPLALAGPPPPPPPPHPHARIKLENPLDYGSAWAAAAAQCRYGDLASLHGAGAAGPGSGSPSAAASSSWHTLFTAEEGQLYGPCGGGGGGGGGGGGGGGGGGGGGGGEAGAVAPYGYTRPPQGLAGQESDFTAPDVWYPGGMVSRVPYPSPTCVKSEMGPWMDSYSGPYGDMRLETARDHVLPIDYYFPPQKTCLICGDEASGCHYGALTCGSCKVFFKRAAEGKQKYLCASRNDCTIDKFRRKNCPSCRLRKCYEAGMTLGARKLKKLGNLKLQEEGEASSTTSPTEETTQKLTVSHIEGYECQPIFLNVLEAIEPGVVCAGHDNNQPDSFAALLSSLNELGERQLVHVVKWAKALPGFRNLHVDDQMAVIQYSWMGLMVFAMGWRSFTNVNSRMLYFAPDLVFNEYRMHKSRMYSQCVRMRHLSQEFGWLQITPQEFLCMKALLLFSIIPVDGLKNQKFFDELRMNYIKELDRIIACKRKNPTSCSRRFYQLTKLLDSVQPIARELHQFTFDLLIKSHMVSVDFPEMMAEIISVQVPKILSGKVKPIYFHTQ
Summary of the method: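 Steps: seed MDA-kb2 cells, incubate 5 hr at 37C; pin-transfer compounds in DMSO; add R1881 to 0.5 nM final; incubate 16 hr; add ONE-Glo, wait 30 min at room temperature; read luminescence.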

[20] = target: Androgen receptor (Homo sapiens) (UniProt P10275); experiment: qHTS assay to identify small molecule agonists of the androgen receptor (AR) signaling pathway in the presence of an antagonist (AID 1259381; calls by dose curve; also: nearly all actives have a fitted effect of over 15% in size)
Summary of the method: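 Cells are MDA-kb2 (human breast carcinoma, MMTV-luc, AR/GR responsive). Nilutamide is present at 3.0uM final throughout; compounds are added at 15 concentrations and incubated 16hr at 37C before ONE-Glo luminescence detection.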
% is scaled to controls: 0 for no effect and ±100 for the full control effect.

O=C[C@H](O)[C@@H](O)[C@H](O)[C@H](O)CO
inactive: Potency [1] | outcome [2] | Potency [3] | outcome [4] | PLD induction [5] -4.07% [at 7.66 µM] | Potency [6] | outcome [7] | Potency [8] | Potency [9] | outcome [10] | Potency [11] | outcome [12] | outcome [13] | Potency [14] | Potency [15] | Potency [16] | Potency [17] | outcome [18]

c1ccc([C@H]2CN3CCSC3=N2)cc1
inactive: Potency [1] | outcome [2] | Potency [3] | outcome [4] | Potency [5] | Potency [6] | outcome [7] | Potency [8] | Potency [9] | Potency [11] | outcome [12] | outcome [13] | Potency [14] | Potency [15] | Potency [16] | Potency [17] | outcome [18]

Nc1cc(=O)[nH]c(N)n1
inactive: Potency [1] | outcome [2] | Potency [3] | outcome [4] | PLD induction [5] 1.63% [at 7.66 µM] | Potency [6] | outcome [7] | Potency [8] | Potency [9] | outcome [10] | Potency [11] | outcome [12] | outcome [13] | Potency [14] | Potency [15] | Potency [16] | Potency [17] | outcome [18]

C[C@H](NC(CCc1ccccc1)C(=O)O)C(=O)N1CCC[C@H]1C(=O)O (stereo not given in full)
inactive: Potency [1] | outcome [2] | Potency [3] | outcome [4] | Potency [5] | Potency [6] | outcome [7] | Potency [8] | Potency [9] | outcome [10] | outcome [12] | outcome [13] | Potency [14] | Potency [15] | Potency [16] | Potency [17] | outcome [18]

Nc1nc2c(ncn2COC(CO)CO)c(=O)[nH]1
inactive: Potency [1] | outcome [2] | Potency [3] | outcome [4] | Potency [5] | Potency [6] | outcome [7] | Potency [8] | Potency [9] | outcome [10] | Potency [11] | outcome [12] | outcome [13] | Potency [14] | Potency [15] | Potency [17] | outcome [18]

CCCCC(CC)COC(=O)c1ccccc1O (stereo not given)
inactive: Potency [1] | outcome [2] | Potency [3] | outcome [4] | Potency [5] | Potency [6] | outcome [7] | Potency [8] | Potency [9] | outcome [10] | Potency [11] | outcome [12] | outcome [13] | Potency [14] | Potency [15] | Potency [16] | Potency [17] | outcome [18]

COC(=O)[C@@H](N)Cc1ccc(O)c(O)c1
inactive: Potency [1] | outcome [2] | Potency [3] | Potency [19] | Potency [5] | outcome [7] | Potency [9] | outcome [10] | Potency [11] | outcome [12] | outcome [13] | Potency [14] | Potency [15] | Potency [20] | Potency [16]

CCCc1cc(C(N)=S)ccn1
inactive: Potency [1] | outcome [2] | Potency [3] | outcome [4] | Potency [5] | Potency [6] | outcome [7] | Potency [8] | Potency [9] | outcome [10] | Potency [11] | Potency [14] | Potency [15] | Potency [17] | outcome [18]
